Assay outcomes from PubChem.
RGS16-Gao HTS: modulators of RGS16 binding to Galphao, primary screen, biochemical, human proteins, multiplexed bead flow cytometry. AID 1441, 2008. bead-based flow cytometry RGS16-Galphao binding, fluorescence; actives lie on both sides. 0.38% of 220,000 active. binding response (% of control), % at 10 µM. Regulator of G-protein signaling 16 (Homo sapiens) + Guanine nucleotide-binding protein …;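 note: Galphao activated by GDP with aluminum fluoride before binding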
RGS7-Gao reg: RGS7-Galphao binding modulators, primary screen, biochemical, multiplexed bead flow cytometry; Guanine nucleotide-binding protein G(o) subunit alpha (Homo sapiens), P09471; actives lie on both sides; binding response (% of control), % at 10 µM; 0.35% of 220,000 active; AID 1439, 2008; in the data active = binding response below about 49% or above about 150%;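 note: fluorescent Galphao held in activated GDP-AlF4 state binding bead-coupled RGS7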
Avidin fluor: green autofluorescence of compounds with avidin beads – biophysical, 488/530 nm, flow cytometry, artefact control, profiling panel | compound fluorescence 488/530 nm; stronger effect = higher value | fluorescence (KMESF) at 10 µM | 0.38% of 220,000 active; in the data active = fluorescence above about 47
RGS8-Gao: RGS8-Galphao binding modulators, primary screen, biochemical, multiplexed bead flow cytometry | response (percent of control binding), % at 10 µM | 0.34% of 220,000 active | Guanine nucleotide-binding protein G(o) subunit alpha (Homo sapiens), P09471 | AID 1423, 2008 | actives lie on both sides; in the data active = response below about 60% or above about 140%; inactive = in between;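 note: Galphao activated as the GDP aluminium fluoride complex binding bead-coupled RGS8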
GSH bead fluor: compound fluorescence on glutathione beads, profiling panel, artefact control, biophysical, 488/530 nm, flow cytometry; GSH beads flow cytometry, compound fluorescence 488/530 nm; stronger effect = higher value; fluorescence (KMESF) at 10 µM; 0.25% of 190,000 active; AID 1776, 2009; in the data active = fluorescence above about 89;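 note: glutathione beads carrying GST-tagged Bcl family fusion proteins plus one bare bead set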
RGS4-Gao reg: modulators of RGS4 binding to Galphao, primary screen, biochemical, multiplexed bead flow cytometry. 0.33% of 220,000 active. binding response (% of control), % at 10 µM. actives lie on both sides. AID 1415, 2008; in the data active = binding response below about 49% or above about 150%; inactive = in between;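 note: fluorescent Galphao activated with aluminum fluoride binding bead-coupled RGS4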
RGS-Gao: modulators of RGS–Galpha-o binding, primary screen, biochemical, multiplexed beads, flow cytometry, RGS4/7/8/16/19; shares compounds with RGS16-Gao HTS; multiplexed bead flow cytometry; RGS4–Galpha-o binding response, % at 10 µM; 99% of 1,600 active;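 note: fluorescently labeled Galpha-o bound to GDP with aluminium fluoride binding biotinylated RGS beads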
Avidin counter: disruption of biotin probe capture by avidin, counter-screen for RGS protein interaction modulators, biochemical, flow cytometry, bead-based | shares compounds with RGS16-Gao HTS | AID 1783, 2009 | streptavidin beads, fluorescein-biotin binding | inhibition, % at 10 µM | 1,700 tested, under 10 active;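 active = inhibition above 50%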;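 note: median green fluorescence of gated singlet beads compared with DMSO control wells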
RGS8-Gao confirm: RGS8-Galphao binding modulators, confirmation, biochemical, multiplexed bead flow cytometry, single concentration. shares compounds with RGS16-Gao HTS. bead-based flow cytometry RGS8-Galphao binding, fluorescence; actives lie on both sides. binding response (% of control), % at 10 µM. 3% of 1,700 active. AID 1836, 2009; in the data active = binding response below about 72% or above about 130%; inactive = in between;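 note: Galphao activated as GDP AlF4 complex before binding bead RGS8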
RGS7-Gao single: RGS7-Galphao binding modulators, confirmation, biochemical, multiplexed bead flow cytometry, single concentration. shares compounds with RGS16-Gao HTS. bead-based flow cytometry RGS7-Galphao binding; actives lie on both sides. response (percent of control binding), % at 10 µM. 7.8% of 1,700 active; in the data active = response below about 75% or above about 130%; inactive = in between;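 note: fluorescent Galphao activated with GDP and aluminum fluoride binding bead-coupled RGS7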
RGS16-Gao single: modulators of RGS16-Galphao protein binding, confirmation, biochemical, single concentration, multiplexed bead flow cytometry | response (% of control binding), % at 10 µM | bead-based flow cytometry; actives lie on both sides | AID 1838, 2009 | 4% of 1,700 active | shares compounds with RGS16-Gao HTS; in the data active = response below about 74% or above about 130%; inactive = in between;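 note: Galphao activated as the GDP aluminium fluoride complex binding bead-coupled RGS16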
RGS4-Gao confirm: modulators of RGS4-Galphao protein binding, confirmation, biochemical, single concentration, multiplexed bead flow cytometry; shares compounds with RGS16-Gao HTS; 4% of 1,700 active; actives lie on both sides; binding response (% of control), % at 10 µM; in the data active = binding response below about 74% or above about 130%; inactive = in between
RGS19-Gao conf: regulators of RGS19-Galphao binding, confirmation, biochemical, single point, multiplexed bead flow cytometry | bead-based flow cytometry RGS19-Galphao binding; actives lie on both sides | response (percent of control binding), % at 10 µM | 5% of 1,700 active | shares compounds with RGS16-Gao HTS; in the data active = response below about 50% or above about 160%; inactive = in between
Target sequence (P09471 whole entry, looked up): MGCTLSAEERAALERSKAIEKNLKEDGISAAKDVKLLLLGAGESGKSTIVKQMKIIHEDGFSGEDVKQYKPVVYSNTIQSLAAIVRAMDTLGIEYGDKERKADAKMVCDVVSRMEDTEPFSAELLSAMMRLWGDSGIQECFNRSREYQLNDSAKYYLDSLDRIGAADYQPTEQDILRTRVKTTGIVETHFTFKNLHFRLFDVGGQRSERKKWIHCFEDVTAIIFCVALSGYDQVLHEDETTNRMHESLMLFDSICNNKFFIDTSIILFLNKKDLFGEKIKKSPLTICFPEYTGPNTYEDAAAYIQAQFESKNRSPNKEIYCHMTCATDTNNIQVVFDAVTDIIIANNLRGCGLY
Target sequence (P49795 whole entry, looked up): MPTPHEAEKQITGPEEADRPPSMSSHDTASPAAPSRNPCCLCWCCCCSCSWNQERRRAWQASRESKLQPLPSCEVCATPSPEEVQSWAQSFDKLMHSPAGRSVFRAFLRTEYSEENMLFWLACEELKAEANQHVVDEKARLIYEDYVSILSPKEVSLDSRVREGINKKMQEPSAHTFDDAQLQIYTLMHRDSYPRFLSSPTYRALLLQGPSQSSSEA
Each line names hits and unclear results; the compound was inactive in the other large screens (follow-up assays come after a bar, where shown); [ ] = another dose, or the depositor's remark. In the library only some 1.2% were active in any assay of this set; here they are far more common. Unless noted, the rule behind the calls is not given here.

O=c1ccc2cc(O)c(O)cc2o1	RGS8-Gao 59.3 | RGS-Gao 56.8 | Avidin counter inactive | RGS8-Gao confirm inactive | RGS7-Gao single inactive | RGS16-Gao single inactive | RGS4-Gao confirm inactive | RGS19-Gao conf inactive
CC(C)(C)NC(=O)c1cccc2c1OC(C)(C)C2	RGS16-Gao HTS 20 | RGS-Gao 87 | Avidin counter inactive | RGS8-Gao confirm inactive | RGS7-Gao single inactive | RGS16-Gao single inactive | RGS4-Gao confirm inactive | RGS19-Gao conf inactive
CC(=O)NC(Cc1c[nH]c2ccccc12)C(=O)OCC(=O)Nc1cc(C)on1 (configuration not stated)	Avidin fluor 227, RGS8-Gao 21 | RGS-Gao 72 | Avidin counter inactive | RGS8-Gao confirm inactive | RGS7-Gao single inactive | RGS16-Gao single inactive | RGS4-Gao confirm inactive | RGS19-Gao conf inactive
Cc1ccc(OC(=O)C23CC4CC(CC(C4)C2)C3)c(C)n1	RGS7-Gao reg 152[activator], Avidin fluor 111 | RGS-Gao 119 | Avidin counter inactive | RGS8-Gao confirm inactive | RGS7-Gao single inactive | RGS16-Gao single inactive | RGS4-Gao confirm inactive | RGS19-Gao conf inactive
COc1ccccc1CNC(=O)c1ccc(OC(C)C)cc1	none
NC(=O)c1ccc(NC(=O)CSc2nnc(-c3ccccn3)n2N)cc1	none
CC(Oc1ccccc1)C(=O)N/N=C/c1ccccn1 (configuration not stated)	none
CN(C)CCn1c(N)nc2ccccc21	RGS7-Gao reg inconclusive (no result: GSH bead fluor)
Cc1c(N2C(=O)CSC2c2ccc([N+](=O)[O-])cc2)c(=O)n(-c2ccccc2)n1C (configuration not stated)	RGS7-Gao reg inconclusive, RGS4-Gao reg 164[activator] (no result: GSH bead fluor) | Avidin counter inactive | RGS8-Gao confirm inactive | RGS7-Gao single inactive | RGS16-Gao single inactive | RGS4-Gao confirm inactive | RGS19-Gao conf inactive
NS(=O)(=O)c1ccc(NC(=S)NCc2ccc(Cl)cc2)cc1	none
